# Measurements reported in the supplement of paper PMC11624193, “Coupling cellular drug-target engagement to downstream pharmacology with CeTEAM” (Nature Communications, 2024).
# Structures can show the parent of a compound that is named as a salt.
# Target: PARP1 L713F-nLuc biosensor (HCT116) (UniProt P09874)
# Test: PARP1 L713F-nLuc/akaLuc ratio relative to DMSO control (biosensor stabilization) (fold change); higher = more PARP1 biosensor stabilization (target engagement / stabilizer), active = hit call of the paper
# Conditions: stock concentration (mM; final µM = stock mM x 1): 10; 24 h;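 active = log2 fold change beyond 2 SD from the library mean after excluding viability outliers; inactive = within 2 SD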
# PARP1 L713F-nLuc biosensor (HCT116), sequence (P09874 whole entry L713F, looked up): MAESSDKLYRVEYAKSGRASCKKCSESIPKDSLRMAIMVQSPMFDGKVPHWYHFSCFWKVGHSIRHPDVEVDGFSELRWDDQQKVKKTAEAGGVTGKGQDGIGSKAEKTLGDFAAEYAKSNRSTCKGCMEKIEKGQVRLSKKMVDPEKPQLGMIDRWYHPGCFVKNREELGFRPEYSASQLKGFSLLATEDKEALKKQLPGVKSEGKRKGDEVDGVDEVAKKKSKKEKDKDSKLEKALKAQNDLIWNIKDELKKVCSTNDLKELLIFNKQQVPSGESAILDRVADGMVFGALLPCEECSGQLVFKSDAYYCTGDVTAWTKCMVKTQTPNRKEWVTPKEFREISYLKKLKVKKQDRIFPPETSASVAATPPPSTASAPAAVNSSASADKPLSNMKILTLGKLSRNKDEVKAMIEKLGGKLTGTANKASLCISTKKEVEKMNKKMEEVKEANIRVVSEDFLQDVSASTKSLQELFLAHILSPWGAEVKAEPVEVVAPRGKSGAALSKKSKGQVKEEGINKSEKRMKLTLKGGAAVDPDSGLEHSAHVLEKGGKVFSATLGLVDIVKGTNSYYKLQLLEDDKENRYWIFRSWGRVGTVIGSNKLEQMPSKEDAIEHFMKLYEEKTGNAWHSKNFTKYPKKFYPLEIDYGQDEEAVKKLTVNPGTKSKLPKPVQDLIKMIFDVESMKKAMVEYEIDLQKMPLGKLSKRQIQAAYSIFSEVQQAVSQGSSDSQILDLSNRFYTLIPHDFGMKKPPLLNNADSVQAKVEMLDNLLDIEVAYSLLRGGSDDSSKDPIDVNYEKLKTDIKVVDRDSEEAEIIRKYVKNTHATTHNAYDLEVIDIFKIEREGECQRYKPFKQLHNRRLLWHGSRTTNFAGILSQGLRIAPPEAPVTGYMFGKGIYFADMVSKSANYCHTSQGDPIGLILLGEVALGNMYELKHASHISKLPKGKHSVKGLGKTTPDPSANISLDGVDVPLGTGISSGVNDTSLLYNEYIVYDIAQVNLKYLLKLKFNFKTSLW
row,SMILES,PARP1 L713F-nLuc/akaLuc ratio
1,N#CCNC(=O)c1ccc(-c2ccnc(Nc3ccc(N4CCOCC4)cc3)n2)cc1 [Momelotinib],0.661 (inactive)
2,N=C(N)c1ccc(-c2ccc(-c3ccc(C(=N)N)cc3)o2)cc1 [Furamidine (dihydrochloride)],0.717 (inactive)
3,O=c1c(-n2ccnn2)c[nH]n1-c1cc(N2CCOCC2)ncn1 [Molidustat],0.788 (inactive)
4,Cn1cc(CCn2cnc(-c3cnn(C)c3)c2-c2ccc(C#N)cc2)cn1,0.997 (inactive)
5,COc1ccc(-n2c(SCCCN3C(=O)c4cccc5cccc(c45)C3=O)nnc2-c2ccncc2)cc1,0.933 (inactive)
6,CCN(CC)C(=S)SSC(=S)N(CC)CC [Disulfiram],0.658 (inactive)
7,CNC(=O)c1ccc(C)c(-n2c(C)cc(OCc3ccc(F)cc3F)c(Br)c2=O)c1,0.728 (inactive)
8,O=C(Nc1ccccc1-c1cn2c(CN3CC[C@@H](O)C3)csc2n1)c1ccc2ccccc2c1,0.641 (inactive)
9,N[C@H]1C(O)O[C@H](CO)[C@@H](O)[C@@H]1O (some centres undefined) [Glucosamine (hydrochloride)],1.15 (inactive)
10,CCN(CC)Cc1cc(Nc2ccnc3cc(Cl)ccc23)ccc1O [Amodiaquine (dihydrochloride)],1.11 (inactive)
11,N#CCC1(n2cc(-c3ncnc4[nH]ccc34)cn2)CN(C2CCN(C(=O)c3ccnc(C(F)(F)F)c3F)CC2)C1 [Itacitinib adipate],1.05 (inactive)
12,Clc1ccc(Nc2nnc(Cc3ccncc3)c3ccccc23)cc1 [Vatalanib (PTK787) 2HCl],0.831 (inactive)
13,CNS(=O)(=O)C[C@H]1CC[C@H](N(C)c2[nH]cnc3nccc2-3)CC1 [Oclacitinib (maleate)],0.749 (inactive)
14,Cc1cc(Cl)ccc1OCCCC(=O)NO [Droxinostat],2.78 (active)
15,CN(C)C(=O)c1ccc(S(=O)(=O)c2ccc(NC(=O)[C@@](C)(O)C(F)(F)F)c(Cl)c2)cc1,1.12 (inactive)
16,CCCc1cc(C)[nH]c(=O)c1CNC(=O)c1cc(-c2ccnc(N3CCN(C)CC3)c2)cc2c1cnn2C(C)C,2.54 (inactive)
17,O=C(NOCCO)c1ccc2cncn2c1Nc1ccc(I)cc1F,0.421 (inactive)
18,NCCNS(=O)(=O)c1cccc2c(Cl)cccc12 [A-3 (hydrochloride)],0.846 (inactive)
19,CC1(C)CNc2cc(NC(=O)c3cccnc3NCc3ccncc3)ccc21 [Motesanib Diphosphate (AMG-706)],1.5 (inactive)
20,Cc1cc(Nc2cc3ncccc3c(N[C@@H]3C[C@H]4CC[C@@H](C3)N4CCC#N)n2)n[nH]1 [Izencitinib],0.804 (inactive)

row,SMILES,PARP1 L713F-nLuc/akaLuc ratio
1,COc1ccc(C(NC(=O)c2cnc(-c3cccnn3)[nH]c2=O)c2ccc(OC)cc2)cc1,0.884 (inactive)
2,NC(=O)c1cnc2[nH]ccc2c1N[C@@H]1[C@@H]2CC3C[C@H]1C[C@@](O)(C3)C2 [Peficitinib],1.02 (inactive)
3,COc1ccccc1S(=O)(=O)Nc1ccc2c3c(cc(-n4cnc(C)c4)nc13)C(=O)N2C,1.04 (inactive)
4,Cn1nnc2c(C(N)=O)ncn2c1=O [Temozolomide],0.833 (inactive)
5,COc1cc2ncnc(Nc3ccc(O)cc3)c2cc1OC,0.842 (inactive)
6,O=C(Nc1ccc2c(O)cc(S(=O)(=O)O)cc2c1)Nc1ccc2c(O)cc(S(=O)(=O)O)cc2c1 [AMI-1 (free acid)],1.04 (inactive)
7,CO[C@H]1C[C@@H]2CC[C@@H](C)[C@@](O)(O2)C(=O)C(=O)N2CCCC[C@H]2C(=O)O[C@H]([C@H](C)C[C@@H]2CC[C@@H](O)[C@H](OC)C2)CC(=O)[C@H](C)/C=C(\C)[C@@H](O)[C@@H](OC)C(=O)[C@H](C)C[C@H](C)/C=C/C=C/C=C/1C [Rapamycin (Sirolimus)],0.6 (inactive)
8,Oc1cc(O)c2cc(O)c(-c3cc(O)c(O)c(O)c3)[o+]c2c1 [Delphinidin (chloride)],1.09 (inactive)
9,CC(=O)Nc1ccc(NC(=S)NC(=O)c2ccc(C(C)(C)C)cc2)cc1 [Tenovin-1],0.509 (inactive)
10,O=C1c2ccccc2C(=O)c2c(NCCc3ccc(O)cc3)ccc(NCCc3ccc(O)cc3)c21,0.91 (inactive)
11,O=C(O)CCNc1cc(N2CCc3ccccc3CC2)nc(-c2cccnc2)n1,1.22 (inactive)
12,O=C(Nc1ccc(C(F)(F)F)cc1)Nc1ccc(S(=O)(=O)N2CCC[C@H]2C(=O)Nc2ccccc2)cc1,0.728 (inactive)
13,Cc1cc(C)cc(Oc2ccc(CNC(=O)[C@H](C)N)cc2C)c1,1.24 (inactive)
14,CCCCCC1CC1CC1CC1CCCCCCCC(=O)OC (centres undefined),1 (inactive)
15,CN1CCN(c2ccc(Nc3ncc4cc(C#N)c(=O)n(C5CCCC5)c4n3)cc2)CC1,0.701 (inactive)
16,Cc1cc(Nc2nc(N[C@@H](C)c3ccc(F)cc3)c(C#N)cc2F)n[nH]1,13.6 (active)
17,Nc1nc(N)c2nc(-c3cccc(O)c3)c(-c3cccc(O)c3)nc2n1,1.46 (inactive)
18,COc1cc(OC)c(/C=C/S(=O)(=O)Cc2ccc(OC)c(NCC(=O)O)c2)c(OC)c1,0.583 (inactive)
19,Nc1ncn([C@@H]2O[C@H](CO)[C@@H](O)[C@H]2O)c(=O)n1 [Azacitidine],4.35 (active)
